# Experimental data as given in PubChem BioAssay (NCATS).
# Inconclusive results are not listed. Active and inactive are the calls of the source. Calls follow the shape of the dose curve; as a rule, active = well fitted inhibition curve with a large enough effect; inconclusive = small, poorly fitted or top-dose-only effect; inactive = flat fitted curve, though single readings scatter.
# Biological target: Calcium and integrin-binding protein 1 (Homo sapiens) (UniProt Q99828)
# Experiment: Primary qHTS for Identification of Calcium Integrin Binding Protein 1 (CIB1) Competitor (AID 1508620);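 also: GST tagged CIB1 binding a fluorescein labelled alphaIIb integrin peptide tracer; top concentration of the series differs between compounds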
# Settings: CIB1-GST / FITC-alphaIIb peptide fluorescence polarization; series mostly up to 57.7 µM; activity change, negative = inhibition: at the top concentration
# Summary of the method: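 Fluorescence polarization competition: CIB1-GST (1 uM final) preincubated with compound 15 min at room temperature, then FITC-labeled alphaIIb peptide (100 nM final) added for another 15 min. Polarization read at Ex 480/Em 540.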
# % is scaled to controls: 0 for no effect and ±100 for the full control effect.
# Calcium and integrin-binding protein 1 (Homo sapiens), sequence (Q99828 whole entry, looked up): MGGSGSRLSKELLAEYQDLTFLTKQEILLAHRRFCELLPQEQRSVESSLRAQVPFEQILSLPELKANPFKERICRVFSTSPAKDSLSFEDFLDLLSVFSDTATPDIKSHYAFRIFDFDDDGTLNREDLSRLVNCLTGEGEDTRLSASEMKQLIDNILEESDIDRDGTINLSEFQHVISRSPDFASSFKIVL
SMILES,"activity change, negative = inhibition",outcome
CC1(C)OC2=C(C(=O)c3ccccc3C2=O)[C@H](NCc2ccccc2)[C@H]1O,-5.42% (inactive),–
CN(C)c1nc(Cc2ccc(NC(=O)c3ccc4ccccc4c3)cc2)nc(Cl)c1CC(=O)O,–,inactive
CC(C)(C)NC(=O)[C@H]1CN(Cc2cccnc2)CCN1C[C@@H](O)C[C@@H](Cc1ccccc1)C(=O)N[C@H]1c2ccccc2C[C@H]1O,-1.45% (inactive),–
Nc1ccn([C@@H]2O[C@H](CO)[C@H](O)C2(F)F)c(=O)n1,-1.38% (inactive),–
CCOc1cc2ncc(C#N)c(Nc3ccc(F)c(Cl)c3)c2cc1NC(=O)C=CCN(C)C,4.95% (inactive),–
c1ccc2c(CCNc3ccc(Nc4ccncc4)cc3)c[nH]c2c1,–,inactive
CCC1=C[C@@H]2CN(C1)Cc1c([nH]c3ccccc13)[C@@](C(=O)OC)(c1cc3c(cc1OC)N(C)[C@@H]1[C@@](O)(C(=O)OC)[C@H](OC(C)=O)[C@]4(CC)C=CCN5CC[C@]31[C@@H]54)C2,-0.177% (inactive),–
COc1cccc2c(NCc3ccccc3)nc(-n3c(N)nc4ccccc43)nc12,–,inactive
O=C(C=Cc1cccnc1)NCCCCC1CCN(C(=O)c2ccccc2)CC1,0.73% (inactive),–
C=CC(=O)Nc1cccc(Oc2nc(Nc3ccc(N4CCN(C)CC4)cc3OC)ncc2Cl)c1,–,inactive
COc1cc(C(C)C)c2c(c1)S(=O)(=O)N(COc1cc(=O)n3cccc(OCCN4CCCCC4)c3n1)C2=O,-1.12% (inactive),–
COC(=O)Nc1nc2ccc(C(=O)c3ccc(F)cc3)cc2[nH]1,–,inactive
Cn1c(=O)n(-c2ccc(C(C)(C)C#N)cc2)c2c3cc(-c4cnc5ccccc5c4)ccc3ncc21,–,inactive
